# An excerpt weighted towards active compounds, which were near 6.2% of everything screened.
# VP16 counter – VP16 counterscreen qHTS for inhibitors of ROR gamma transcriptional activity | AID 2546, 2010 | Drosophila S2 Gal4-VP16 UAS-luciferase, luminescence, 20 h | Potency, µM (titrated, usually from 53.6 µM), for inactives: at the highest dose activity, negative = inhibition, actives largely listed as inhibitors | 310,000 tested, 3.5% active;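 further: Gal4-VP16 expression switched on by copper sulfate through the metallothionein promoter; nearly all actives have a fitted effect of over 50% in size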
# RORgamma inh – qHTS for inhibitors of ROR gamma transcriptional activity | Drosophila S2 Gal4-RORgamma UAS-luciferase reporter, 20 h | Potency, µM (doses to about 53.6 µM), inactives show top-dose activity change, negative = inhibition, most hits filed as inhibitors | 310,000 tested, 5.4% active | AID 2551, 2010; further: nearly all actives have a fitted effect of over 60% in size
# Target sequence (P51450 whole entry, looked up, the tested form may be a part): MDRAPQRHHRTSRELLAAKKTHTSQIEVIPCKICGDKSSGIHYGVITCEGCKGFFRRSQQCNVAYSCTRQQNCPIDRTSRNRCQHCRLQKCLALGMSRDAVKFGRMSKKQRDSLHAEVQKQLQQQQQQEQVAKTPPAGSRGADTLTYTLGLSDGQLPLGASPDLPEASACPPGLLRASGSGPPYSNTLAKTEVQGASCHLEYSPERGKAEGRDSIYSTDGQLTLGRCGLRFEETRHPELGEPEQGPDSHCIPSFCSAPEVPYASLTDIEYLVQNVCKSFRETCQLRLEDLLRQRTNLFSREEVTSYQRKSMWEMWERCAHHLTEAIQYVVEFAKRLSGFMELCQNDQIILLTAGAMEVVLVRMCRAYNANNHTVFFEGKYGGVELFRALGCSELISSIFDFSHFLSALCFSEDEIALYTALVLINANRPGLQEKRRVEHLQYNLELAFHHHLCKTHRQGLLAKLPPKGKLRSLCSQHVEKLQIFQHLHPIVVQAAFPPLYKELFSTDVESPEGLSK
#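 In this cell-based reporter format, copper sulfate (700 uM final) drives Gal4–ROR gamma fusion expression from a metallothionein promoter in Drosophila Schneider cells; compounds preincubated 1 hr, reporter read after 20 hr at ambient temperature.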
# KinaseGlo FLuc – Counterscreen for Luciferase (Kinase-Glo TM) Inhibition. 200,000 tested, 0.28% active. Luciferin 4-monooxygenase (Photuris pensylvanica), Q27757. Potency, µM (titrated, usually from 38.3 µM), for the others: top-dose activity change, negative = inhibition, most hits filed as inhibitors. Kinase-Glo luciferase, ATP luminescence, 8 min. AID 1379, 2008; further: nearly all actives have a fitted effect of over 60% in size
#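 Recombinant Kinase-Glo luciferase, 10 uM ATP (linear range), luciferin; imidazole pH 7.2 / KCl / MgCl2 / Tween / BSA buffer; 8 min RT; luminescence.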
# Numbers without * were called inactive; ? = inconclusive; / = no result given; [ ] = dose if it differs, or a comment. The call rests on the fitted dose curve; in most records, active means well fitted curve in the direction sought with a large enough effect; inconclusive means small, poorly fitted or top-dose-only effect, or another doubt; inactive means no such curve, though single readings can be large; an effect the other way counts as inactive or inconclusive. On the % scale 0 is the no-effect control and ±100 the full control effect; potency means the concentration at half of the fitted maximal effect.
SMILES,VP16 counter,RORgamma inh,KinaseGlo FLuc
CC(=O)c1cccc(NS(=O)(=O)c2cccc(C(=O)O)c2)c1,/,/,-1%
COC(=O)c1ccccc1NC(=O)C1CCCC1,-14%,0%,1%
COc1cc(OC)cc(C(=O)O/N=C(\N)c2ccccn2)c1,-6%,-34%,/
CCOc1ccc(/C(O)=C2/C(=O)C(=O)N(CCCN3CCOCC3)C2c2ccc(F)cc2)cc1C (stereo unspecified),4%,-2%,/
O=C1NC(=Nc2ccccc2)SC1Cc1ccccc1 (stereo unspecified),0%,-12%,1%
COc1cccc(-c2c(C(=O)N/N=C/c3ccc(C)s3)nnn2-c2nonc2N)c1,5.6µM*,2.5µM*,/
Clc1ncnc2scc(-c3ccccc3)c12,-6%,?,-1%
Cc1cccc(Oc2nc(-c3ccccn3)nc3ccccc23)c1,2.2µM*,0.56µM*,/
CCN1CCN(C(CNS(=O)(=O)c2ccccc2)c2cccnc2)CC1 (stereo unspecified),0%,-29%,/
CN(C)CC(C)(C)CNS(=O)(=O)c1cccc(Cl)c1Cl,-8%,-14%,-2%
COc1ccc(-c2ncncc2-c2ccc(Cl)cc2)c(O)c1,-4%,?,/
Cn1c(CN2CCN(S(C)(=O)=O)CC2)nc2cc([N+](=O)[O-])ccc21,-5%,?,/
Cc1cccc(CNc2cc(-c3ccccc3CN(C)C)ncn2)c1,-7%,-25%,-2%
CCNC(=S)Nc1ccc(Cl)cc1,-83%,8.9µM*,-1%
Fc1ccc(NC(=S)N2CCOCC2)c(F)c1,-6%,0%,/
CC1=NC(C(F)(F)F)(C(F)(F)F)C(C#N)=C(C)N1,-15%,32%,-1%
CCOc1ccc(-c2c(C(=O)N/N=C/c3cccs3)nnn2-c2nonc2N)cc1,6.3µM*,2.2µM*,/
CC(C)(C)NC(=O)c1cccc(NC(=O)CSc2ccccc2)c1,-1%,24%,-6%
Cc1ccccc1NC(=O)CN1C(=S)NC(C)(C)CC1C (stereo unspecified),?,?,-2%
O=C(N/N=C\c1c[nH]c2ccccc12)c1ccc(O)cc1,-17%,6.3µM*,/
CCc1ccc(C(=O)NCc2ccc(Cl)cc2)cc1,-4%,25%,1%
O=C1CSCC(=O)N1Cc1ccc(Cl)c(Cl)c1,7%,1%,/
CCn1ccnc1CNCc1cn(-c2cc(C)ccc2C)nc1-c1ccccc1,-21%,14µM*,2%
Cc1ccc(NC(=S)c2ccc3ccccc3n2)c(C)c1,7.9µM*,2µM*,/
O=C1C(=O)N(CCCN2CCOCC2)C(c2cccs2)/C1=C(/O)c1ccc2c(c1)OCO2 (stereo unspecified),2%,28%,0%
SMILES,VP16 counter,RORgamma inh,KinaseGlo FLuc
COc1ccc2c3c(c(=O)oc2c1)C1O[C@](CCCCN2C(=O)c4ccccc4C2=O)(Cc2cc(OC)c(OC)cc21)O3,2%[10 µM],5%[10 µM],/
O=C(Cc1ccc(Cl)cc1)N1CCC2(CC1)NCCc1[nH]cnc12,-6%,1%,/
CCCOc1ccc(C(=O)NNC(=S)NC(=O)c2ccccc2[N+](=O)[O-])cc1,20µM*,18µM*,/
Cn1c(Cn2c3ccccc3c3ccccc32)n[nH]c1=S,13µM*,3.5µM*,/
CCOc1ccc(NC(=S)N(CCN2CCOCC2)Cc2ccc3c(c2)CCCN3CC)cc1,?,6.3µM*,2%
O=C(COC(=O)c1ccc([N+](=O)[O-])o1)Nc1cccc(S(=O)(=O)N2CCCCC2)c1,-8%,?,1%
Cc1[nH]c2ccccc2c1-c1nc2ccccc2[nH]c1=O,10%,6%,/
CC1=CC(C)(C)n2c(O)c(N=N)c3c(C)ccc1c32,-27%,-3%,/
O=C(NC12CC3CC(CC(C3)C1)C2)c1cnccn1,-8%,-1%,3%
O=C1CNC(=S)N1c1nc(-c2ccccc2)cs1,?,3.2µM*,2%
Nc1ccccc1C(=O)/C=C\c1ccc2c(c1)OCO2,-1%[10 µM],20%[10 µM],/
CCOC(=O)C1=C(c2ccccc2)O/C(=C(/C#N)C(F)(F)F)S1,16µM*,14µM*,-4%
O=C(NC(=S)NCc1ccccc1)C1CCCCC1,7.1µM*,1.6µM*,-3%
